# Marburg entry inh = inhibitors of Marburg virus binding or cell entry. Marburg virus pseudotyped entry inhibition, cell reporter. Potency, µM (top dose mostly 37.8 µM), inactives show at the top dose activity change, negative = inhibition, most hits filed as inhibitors. 300,000 compounds, 1.8% hits. AID 540276; calls by dose curve; tested in HEK293 cells; further: potency means the concentration at half of the fitted maximal effect; on the % scale 0 is the no-effect control and ±100 the full control effect
# Shiga inhibitor = Shiga toxin inhibition; Vero cells, Shiga toxin protein synthesis inhibition reporter; inhibition, % at 38.7 µM; 290,000 compounds, 9.2% hits; AID 2315; in the data active means inhibition mostly above about 28%, no sharp cut-off; inactive means mostly below about 43%; further: 0% is about no effect
# AMA1-RON2 inh = disrupts binding of P. falciparum AMA1 to RON2 | AlphaScreen AMA1-biotinylated RON2 peptide binding | Potency, µM (titrated, usually from 58.2 µM), without a hit: at the highest dose activity change, negative = inhibition, usual class: inhibitors | 360,000 compounds, 0.2% hits | AID 720542; active means well fitted inhibition curve with a large enough effect; inconclusive means small, poorly fitted or top-dose-only effect; inactive means no such curve, though single readings can be large or run the other way;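 further: potency means the concentration at half of the fitted maximal effect; 0% = vehicle wells and -100% = peptide control; nearly all actives have a fitted effect of over 45% in size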
#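 AMA1 (3D7) with his tag at 25 nM final met compounds first, then biotinylated RON2 peptide at 25 nM; detection used donor plus acceptor beads, 10 µg/mL apiece, read by AlphaScreen after 30 min at room temperature.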
# Cycloheximide cs = counter-screen hit for Shiga toxin inhibitors, cycloheximide | cell reporter, cycloheximide protein synthesis inhibition counterscreen | max response, % | 300,000 compounds, 12% hits; in the data active means max response mostly above about 13%, no sharp cut-off; inactive means mostly below about 14%; further: read at 38.3 µM for the half of the compounds with a filed dose; 0% is about no effect
# Lassa entry inh = inhibitors of Lassa virus binding or cell entry; Lassa virus pseudotype entry inhibition, cell reporter; Potency, µM (titrated, usually from 37.9 µM), for the others: at the top dose activity change, negative = inhibition, actives largely listed as inhibitors; 300,000 compounds, 1.2% hits; AID 540256; calls by dose curve; tested in HEK293 cells; further: potency means the concentration at half of the fitted maximal effect; on the % scale 0 is the no-effect control and ±100 the full control effect; nearly all actives have a fitted effect of over 50% in size
# * hit, by the source's call; ? = inconclusive; . = not tested or not shown; + = active, no number; [ ] = dose if it differs, or a comment. Shown is part of a subset that was picked to be rich in hits.
SMILES,Marburg entry inh,Shiga inhibitor,AMA1-RON2 inh,Cycloheximide cs,Lassa entry inh
COc1ccc(C(=O)Nc2nc(N)n(-c3ccccc3)n2)cc1,-19%,-1,-2%,0,18%
Cc1ccc(SCc2nc(-c3ccccc3)no2)cc1,5%,12,74%,28*,23%
Cc1cccc(N/N=C2/COC(C)(C)CC2=O)c1,-24%,133*,-1%,78*,-23%
Cc1cc(Br)ccc1OCC(=O)NNC(=O)Cc1ccccc1,-20%,-3,76%,-2,5%
Cc1ccc(Oc2ccc(-c3nc(N)nc(N)n3)cc2)cc1,1%,29,11%,12*,-7%
Cn1nnc(NC(=S)NC(=O)c2cccs2)n1,?,29,44%,11,-6%
O=C(Nc1cccc([N+](=O)[O-])c1)c1ccccc1,.,30,-5%,18*,.
COc1cccc(NC(=O)CN(C)CC(=O)Nc2ccc3c(c2)OCO3)c1,3%[46.1 µM],.,17%,.,-2%[46.1 µM]
COC(=O)C1=C(Nc2ccccc2NC(=O)CCCC(=O)O)CSC1,-10%[46.1 µM],29,0%,14*,?
CC1(C)CC2(C)OC2C2(C1)N=NC(=Nc1ccccc1)O2 (stereo not given),.,.,8%,.,.
COc1ccccc1CNc1ncnc2c1cnn2-c1ccccc1,.,43*,0%,31*,.
Cn1c(=O)c2sccc2n2c(CCCC(=O)NC3CCCCC3)nnc12,.,.,.,.,2%[46.1 µM]
Oc1c(C=C2N=c3ccccc3=N2)sc(=S)n1C1CCCC1,-27%,25,-1%,19*,16%
N#C/C(=C(\O)c1ccco1)c1ccccn1,23%,70*,31%,31*,-5%
C=CCN(C(=O)CSC1=NC(=O)CN1C(C)=O)c1nc(C)c(-c2ccccc2)s1,-17%[46.1 µM],50,?,30*,12%
COC(=O)CCCn1nc(NC(=O)c2ccco2)cc1C,.,29,-7%,12,.
CC1Sc2ccc(C(=O)NCc3ccccn3)cc2NC1=O (stereo not given),.,.,110%,.,.
CC(NC(=O)CNC(=O)c1cccs1)c1cccc(C(F)(F)F)c1 (stereo not given),.,.,11%,.,.
CCC(=O)N1CCCC(C)(C(=O)Nc2ccc3oc(CC)nc3c2)C1 (stereo not given),.,.,-7%,.,.
O=C(NC(=O)c1csnn1)Nc1ccccc1Cl,.,22,-4%,34*,.
Cc1ccc(Sc2ccccc2CN(C)C)c(N)c1,.,31,.,25*,.
COc1ccccc1N1CCN(C(=O)c2cc3c(=O)n(C)c4ccccc4c3s2)CC1,-27%[46.1 µM],.,.,.,10%[46.1 µM]
Cc1ccc(-n2c(C)cc(C=C(C#N)C#N)c2C)cc1,-15%,33,-1%,15,0%
CSCCC(=O)N1CCCC(CO)(CCCc2ccccc2)C1 (stereo not given),2%[46.1 µM],8,-8%,12,0%[46.1 µM]
CN(C)S(=O)(=O)c1ccc2c(c1)N(CC(=O)N1CCN(c3ccccc3F)CC1)CCS2,.,.,.,.,-17%[46.1 µM]
SMILES,Marburg entry inh,Shiga inhibitor,AMA1-RON2 inh,Cycloheximide cs,Lassa entry inh
COc1ccc(Nc2nc(N)nc(CSC(=S)N3CCN(c4ccccc4)CC3)n2)cc1,?,-2,-27%,1,?
C/C(=N/O)C(=O)NCCCn1ccnc1,20%[46.1 µM],.,.,.,.
CCOC(=O)/C(C#N)=C/Nc1ccccc1OC,-2%,43*,10%,25*,3%
Cc1ccnc(Nc2nc(-c3ccc(F)cc3)cs2)c1,?,100*,?,50*,?
COc1ccc(OCC(O)CN2CCC(CN3C(=O)c4cccc5cccc(c45)C3=O)CC2)cc1 (stereo not given),4.5µM*,11,-1%,-2,?
CCn1cc(/C=N\NC(=O)c2csc3ccccc23)c(C)n1,-4%,82,35%,44*,?
CCCc1cc(C(=O)N/N=C/c2ccc(CC)s2)c2ccccc2n1,?,-4,0%,-4,-9%
O=C(Nc1ccccc1)C(=O)Nc1ccccn1,?,169*,-1%,63*,?
COc1cc(/C=C(\C#N)C(=O)c2c[nH]c3ccccc23)cc(OC)c1O,?,28,-20%,1,15%
CCOC(=O)N1CCc2c(sc3c2c(=O)n(CCc2ccccc2)c(=O)n3Cc2c(F)cccc2Cl)C1,-14%[46.1 µM],.,.,.,12%[46.1 µM]
CC1CCN(CCCOc2ccc(OCc3ccccc3)cc2)CC1,?,81*,-7%,24*,10%
CN1CCN(c2oc(/C=C/c3ccc(F)cc3)nc2C#N)CC1,3%[46.1 µM],.,.,.,?
Cc1cccc(OCC(=O)N2CCc3ccccc3C2)c1,?,33*,6%,27*,-3%
S=C(Nc1ccc(Oc2ccccc2)cc1)NC1CCCCCC1,?,13,-1%[11.6 µM],-2,?
CCCCC1CCC(C(=O)N2CC(=O)Nc3ccc(Cl)cc3C2c2ccc(F)cc2)CC1 (stereo not given),?,.,.,.,-23%[46.1 µM]
Cn1nc(C(=O)OCc2ccccc2F)c2ccccc2c1=O,10%[46.1 µM],35*,3%,12,.
O=C(OCC(=O)N1CCOCC1)c1ccc2c(c1)OCCO2,-2%[46.1 µM],25,9%,22,5%
CCSc1ncccc1-c1nc2ccccc2[nH]1,8%,99*,0%,38*,6%
CCOc1ccc(N2Nc3n[nH]c(N)c3N2)cc1,1%,50*,49%,25*,?
CCN(CC)S(=O)(=O)c1cccc(C(=O)Nc2nc3cc4c(cc3s2)OCCO4)c1,18µM*,19,30%,9,?
CCc1c(C)sc(NC(=O)c2cc3nc(-c4ccc(OC)cc4)cc(C(F)(F)F)n3n2)c1C(=O)OC,.,.,.,.,1%[46.1 µM]
Cc1csc(NC(=O)Cc2ccccc2[N+](=O)[O-])n1,0%,9,-6%,16,5%
CCOc1ccc(S(=O)(=O)N2CCN(CN3C(=O)CC4(CCCC4)C3=O)CC2)cc1,.,.,18%,.,.
Cn1ccnc1C1CCCCN1Cc1nc(-c2ccc3c(c2)OCO3)no1 (stereo not given),?,-3,22%,-1,17%
COC(=O)c1ccccc1N/C=C/C(=O)c1ccc(Br)cc1,10%,27*,-5%,43*,4%
SMILES,Marburg entry inh,Shiga inhibitor,AMA1-RON2 inh,Cycloheximide cs,Lassa entry inh
COC[C@@H](OC(C)=O)[C@H]1OCc2ccccc2[C@H]1C=Cc1ccccc1,1%[14.2 µM],.,.,.,.
O=C(NNC(=O)c1cc2ccccc2cc1O)c1cccs1,?,109*,57%,45*,11%[46.1 µM]
CCOc1ccc(CN2CCSCC2)cc1,4%,3,-6%,1,10%
Cc1cc(N2C(=O)C(O)=C(C(=O)c3cc4ccccc4o3)C2c2cccs2)no1 (stereo not given),-10%[46.1 µM],40,-1%,19*,8%
COC(=O)c1ccc(NC(=O)Nc2ccc(OC)cc2)cc1,?,60*,6%,24,-16%[46.1 µM]
CC1(C)Cc2c(sc(NC(=O)c3ccco3)c2C#N)CO1,7%,22,10%,28*,10%
